The list is not random: actives were taken first. Their share in the collection is about 7.2%.
LASV entry inh: qHTS for Inhibitors of binding or entry into cells for Lassa Virus; Lassa virus pseudotype entry inhibition, cell reporter; Potency, µM (highest dose often 37.9 µM), actives largely listed as inhibitors; 300,000 compounds, 1.2% hits; AID 540256, 2011; calls by dose curve; tested in HEK293 cells; also: nearly all actives have a fitted effect of over 50% in size
Sm TGR block: qHTS Assay for the Inhibitors of Schistosoma Mansoni Peroxiredoxins; Potency, µM (doses to about 114 µM), usual class: inhibitors; Schistosoma mansoni thioredoxin glutathione reductase (TGR), Q962Y6; AID 485364, 2010; 360,000 compounds, 3% hits; purified TGR, DTNB reduction, TNB absorbance 405 nm; also: nearly all actives have a fitted effect of over 60% in size
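First, TGR (20 nM dispensed) and NADPH were mixed with compound. Second, a 15 min room-temperature incubation followed. Third, further NADPH and then DTNB were added to start the reaction. Finally, TNB absorbance was monitored kinetically.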
RE007 growth inh: qHTS Assay for Inhibitors of the HIV-1 protein Vpr; Potency, µM (top dose mostly 92.2 µM), most hits filed as inhibitors; 360,000 compounds, 0.21% hits; S. pombe RE007 Vpr strain, BacTiter-Glo ATP luminescence, 24 h; active = well fitted falling curve with a large enough effect; inconclusive = small, poorly fitted or top-dose-only effect; inactive = no such curve, though single readings can be large or run the other way; also: nearly all actives have a fitted effect of over 50% in size
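Fission yeast RE007 carrying one integrated HIV-1 vpr copy, seeded at OD 0.01 in PMG+AL medium with 23 nL pinned compound. Grown 24 h at 30 degrees; viability read by BacTiter-Glo luminescence after 5 min.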
Marburg entry inh: qHTS for inhibitors of binding or entry into cells for Marburg Virus; 300,000 compounds, 1.8% hits; Marburg virus pseudotyped entry inhibition, cell reporter; Potency, µM (top dose mostly 37.8 µM), most hits filed as inhibitors; calls by dose curve; tested in HEK293 cells
HCV inhibitor: qHTS Assay for Inhibitors of Hepatitis C Virus (HCV). 340,000 compounds, 3.4% hits. Huh7.5.1 HCVcc-Cre infection, luciferase reporter, 44 h. Potency, µM (series often up to 41.8 µM), usual class: inhibitors. AID 651820, 2012
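A cell-based infection assay in which seeded cells (1,000 per well) receive test compound after 4 h, are inoculated with HCVcc-Cre at approximately 0.5 moi, and are incubated 44 h before luminescence detection.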
FMDV antiviral: High Throughput Screening for Foot and Mouth Disease Virus Antivirals | Potency, µM (top dose mostly 57.9 µM), most hits filed as inhibitors | 410,000 compounds, 1.2% hits | FMDV antiviral cell-based qHTS; calls by dose curve; tested in HEK293T cells; also: read-out not given here; nearly all actives have a fitted effect of over 45% in size
Hits are given with their value; i = inactive; ? = inconclusive; nt = no result given; [ ] = remark or other dose. Unless noted, calls follow the shape of the dose curve; as a rule, active = well fitted curve in the direction sought with a large enough effect; inconclusive = small, poorly fitted or top-dose-only effect, or another doubt; inactive = no such curve, though single readings can be large; an effect the other way counts as inactive or inconclusive.

SMILES | LASV entry inh | Sm TGR block | RE007 growth inh | Marburg entry inh | HCV inhibitor | FMDV antiviral
Cc1cc(NO)c(C(C)C)cc1N=O | i | i | i | i | ? | 22.4µM
COc1cccc(/C=N/Nc2ccc(C(=O)O)cc2)c1O | nt | i | ? | nt | i | 3.5µM
Cc1ccc(CNc2ncnc3cc(Cl)ccc23)o1 | i | i | i | i | 11.2µM | ?
Cc1c(Br)cc(C(=O)NCc2ccco2)c(C)c1C | i | 35µM | i | i | i | i
Cc1ccc2c(c1)c1c(c(=O)n(-c3ccccc3C)c(=O)n1CC(=O)N1CCCC1)n2C | i | i | nt | nt | nt | i
Cc1ccc(CS(=O)(=O)Cc2ccc(C(=O)NCCc3ccccc3)o2)cc1 | nt | i | i | nt | i | i
COc1ccc(CNC(=O)C(=O)NCC(c2ccco2)S(=O)(=O)c2ccc(Cl)cc2)cc1 (configuration not stated) | i | 11.2µM | nt | nt | nt | ?
CN(C(=O)COC(=O)/C=C/c1cccc([N+](=O)[O-])c1)C1CCS(=O)(=O)C1 (configuration not stated) | i | ? | i | 3.55µM | i | i
Cc1cc(C)cc(N2C(=O)NC(=O)/C(=C\C=C\c3ccco3)C2=O)c1 | ? | ? | i | ? | ? | 14µM
Nc1nc(Nc2ccccc2)nc(NCc2ccco2)c1[N+](=O)[O-] | i | i | i | ? | ? | ?
Cc1ccc(S(=O)(=O)C(CNC(=O)C(=O)NCCc2ccc(Cl)cc2)c2ccco2)cc1 (configuration not stated) | i | ? | nt | nt | nt | i
Cc1ccc(NC(=O)c2oc3ccccc3c2NC(=O)C2CCCCC2)cc1 | i | i | nt | i | nt | i
COc1ccccc1NC(=S)NCCC(c1ccccc1)c1ccccc1 | i | i | i | i | 10µM | i
C[C@@H]1[C@@H](c2ccccc2)c2cc3ccccc3nc2-c2nc3ccccc3cc2[C@H]1C(=O)N1CCCC1 | ? | nt | nt | i | nt | nt
O=[N+]([O-])c1ccc(Cl)c(/C=N/N2CCN(Cc3ccc(Cl)cc3)CC2)c1 | i | i | i[3.69 µM] | i | i | i
CCOC(=O)CNC(=O)N1CCCN(S(=O)(=O)c2ccc3c(ccn3CC)c2)CC1 | i | i | nt | nt | nt | i
C=CC[n+]1c(/C=C2\C=Cc3cc(C)ccc3N2CC)ccc2ccccc21 | 7.3µM | i | ? | 4.1µM | 2.5µM | ?
S=C(NCc1ccco1)Nc1cc(-c2ccccc2)[nH]n1 | i | 16µM | i | i | ? | i
CN(C)Cc1ccccc1-c1nccc(N(C)C)n1 | nt | nt | nt | nt | nt | i
CC1(C2CC2)NC(=O)N(CC(=O)N2CCN(c3cccc(C(F)(F)F)c3)CC2)C1=O (configuration not stated) | i | nt | i | i | i | 35.5µM
CCN(CC)CCNC(=O)c1[nH]c2ccc(OCc3ccccc3)cc2c1C | ? | i | i | ? | 10µM | i
COc1ccc(OC)c(/C=N/NC(=O)c2[nH]ncc2Br)c1 | ? | i | i | i | i | i
Clc1ccccc1C(c1ccccc1)(c1ccccc1)n1ccnc1 | 6.5µM | i | i[18.4 µM] | 16µM | ? | ?
Cc1ccc(S(=O)(=O)Nc2c(C)cc([N+](=O)[O-])cc2C)cc1 | i | nt | i | i | i | ?
O=C(Nc1ccc(CN2CCOCC2)cc1)c1cc2ccccc2oc1=O | nt | nt | nt | i | nt | nt
SMILES | LASV entry inh | Sm TGR block | RE007 growth inh | Marburg entry inh | HCV inhibitor | FMDV antiviral
Cc1ccc(-c2cc(-c3ccc(F)cc3)n[nH]2)c(O)c1 | i | i | i | ? | 13µM | i
CC(=O)NCCNc1ncnc2ccc(-c3ccc4c(c3)OCO4)cc12 | nt | nt | nt | nt | nt | i
O=C(C1CC1)N1CCC(Oc2cccc(C(=O)N3CCCCC3CCO)c2)CC1 (configuration not stated) | nt | i | i | nt | i | i
O=C(Nc1ccc(S(=O)(=O)N2CCCc3ccccc32)cc1)C1CCCO1 (configuration not stated) | i | i | i | i | i | ?
CN1CCN(C(c2ccccn2)c2cc(Cl)c3cccnc3c2O)CC1 (configuration not stated) | nt | 1.3µM | ? | nt | ? | i
Cc1nn(S(=O)(=O)c2cccs2)c(C)c1Sc1ccccc1 | nt | i | nt | i | nt | nt
COc1ccc(NC(=O)c2ccc(CN3CCN(c4ccccc4)CC3)cc2)cc1OC | ? | i | i | 10µM | ? | i
CCC1Sc2ccc(S(=O)(=O)CCC(=O)NCc3ccc(C)o3)cc2NC1=O (configuration not stated) | nt | 28µM | i | nt | i | i
CCN(CC)C(=O)C1CCCc2c1[nH]c1ccc(Cl)cc21 (configuration not stated) | nt | i | i | nt | ? | i
CCOC(=O)c1c(NC(=O)C(NCCN(C)C)c2ccccc2)sc2c1CCCC2 (configuration not stated) | 11.2µM | i | i | ? | 0.891µM | i
CCOc1ccc(CCNC(=O)c2cnc(C)cn2)cc1OCC | nt | i | i | nt | i | i
COc1ccc(C2=NS(=O)(=O)N(C)C(C(=O)N3CCc4ccccc4C3)=C2)cc1OC | nt | i | i | nt | 10µM | 28µM
CN(C)CCNc1ncnc2c1sc1nc(-c3ccccc3)c3c(c12)CCCC3 | ? | i | i | 10µM | ? | ?
Cc1ccc(C(=O)N/C(=C\c2ccc(-c3ccc(Cl)cc3)o2)C(=O)NCCCN(C)C)cc1 | ? | i | i | 6.31µM | ? | i
CCc1ccc(OCC(=O)Nc2c(C(=O)c3ccccc3)oc3ccccc23)cc1 | ? | i | nt | ? | nt | i
COc1nnnc2c1sc1nc(N3CCOCC3)c3c(c12)CC(C)(C)OC3 | nt | i | nt | nt | nt | nt
N#Cc1cccc(NC(=O)CNc2cccc(S(=O)(=O)N3CCCCC3)c2)c1 | i | i | i | ? | ? | 35.5µM
CCc1ccc(-c2nc(CN3CCC(C(=O)NCc4ccc(F)cc4)CC3)c(C)o2)cc1 | ? | i | i[3.69 µM] | 20.6µM | 17.8µM | i
Cc1ccccc1N(C(=O)c1snc(C(N)=O)c1N)C(C(=O)NCc1ccccc1)c1ccc(O)cc1 (configuration not stated) | ? | i | i | ? | 5.62µM | i
O=[N+]([O-])c1ccc(COc2cccc(CNc3ccc(F)cc3)c2)cc1 | i | i | i | ? | i | i
Cc1ccc(-c2nc3ccccc3[nH]2)cc1NC(=O)c1ccc2c(c1)OCO2 | ? | i | i | i | 11.2µM | i
Cc1cccc2cc(C3CC(c4ccco4)=NN3S(C)(=O)=O)c(Cl)nc12 (configuration not stated) | ? | 32µM | i | ? | i | i
CN(CCc1ccccn1)C(=O)c1nn2c(C(F)(F)F)cc(-c3ccco3)nc2c1Cl | i | 44.7µM | i | ? | ? | ?
CCN(CC(=O)NCc1cccs1)C(=O)c1ccc(C)o1 | i | nt | i | i | i | i
Cc1nonc1C(=O)N/N=C/c1ccc([N+](=O)[O-])o1 | nt | 44.7µM | i | nt | ? | i
COc1ccc(CN2CCN(CCCc3ccccc3)C(CCO)C2)c(O)c1 (configuration not stated) | i | ? | i | ? | ? | i
COc1ccc(S(=O)(=O)N2CCCCC2)cc1C(=O)Nc1cccc(C(F)(F)F)c1 | i | i | nt | nt | nt | i
CCN(Cc1ccccc1)C(=O)c1cc2c(OC)c(OC)c(OC)cc2[nH]1 | nt | 35µM | i | nt | i | i
CCOC(=O)c1c(NC(=O)c2cc(-c3ccccc3)on2)sc2c1CCCC2 | i | i | nt | nt | nt | i
